Source: PubChem (National Center for Advancing Translational Sciences (NCATS))
An excerpt weighted towards active compounds, which were near 11% of everything screened.
IMPase cell inh = qHTS Assay for Identifying the Cell-Membrane Permeable IMPase Inhibitors | Inositol monophosphatase 1 (Rattus norvegicus), P97697 | CHO-M1 cells, IP1 accumulation, HTRF TR-FRET ratio | inhibition (IP1 accumulation), % at 46.1 µM | 120,000 tested, under 10 active; active means well fitted curve in the direction sought with a large enough effect in the signal ratio, not every such curve was filed as active; inconclusive means small, poorly fitted or top-dose-only effect, or a change in a side signal; inactive means no such curve, though single readings can be large or run the other way; the % refers to the signal ratio;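 further: cells stimulated with carbachol in lithium chloride buffer; plate controls were DMSO basal wells for no effect and reference inhibitor wells for full effect; higher means more IMPase inhibition seen as more IP1 and lower FRET ratio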
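Elevated IP1 in lysates lowers TR-FRET signal (665/620 ratio and 620 channel reported). Cells were CHO-M1, given carbachol (50 uM as added) plus 50mM LiCl, pH 7.4, 30 min, 37C; compounds titrated up to 46 uM; AC50 by Hill equation.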
IMPase Li inh = qHTS Assay for Identifying the Cell-Membrane Permeable IMPase Inhibitors: Potentiation with Lithium | CHO-M1 cells, IP1 TR-FRET (IP-One), carbachol + lithium | Potency, µM (titrated, usually from 59.4 µM), inactives show at the top dose activity, negative = IMPase inhibition, most hits filed as inhibitors | 210,000 tested, 0.35% active | AID 1457, 2008; active means well fitted curve in the direction sought with a large enough effect; inconclusive means small, poorly fitted or top-dose-only effect, or another doubt; inactive means no such curve, though single readings can be large; an effect the other way counts as inactive or inconclusive;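 further: IP1 builds up when IMPase is blocked and the TR-FRET signal falls; potency means the concentration at half of the fitted maximal effect; plate controls were basal vehicle for no effect and high inhibitor control for full effect; nearly all actives have a fitted effect of over 50% in size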
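CHO-M1, 2000 cells/well, 16–30 h culture; cpd + low Li+, 30 min 37C; lysis with d2-IP1/Eu-anti-IP1 Ab, 10 min RT; TR-FRET 665/620 ratio and 620 channel; AC50 via Hill.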
ALDH1A1 inh = qHTS Assay for Inhibitors of Aldehyde Dehydrogenase 1 (ALDH1A1); Purified ALDH1A1, NADH fluorescence, propionaldehyde substrate; Potency, µM (doses to about 75.3 µM), for inactives: at the highest dose activity, negative = inhibition, usual class: inhibitors; 220,000 tested, 7.3% active; AID 1030, 2008;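 further: potency means the concentration at half of the fitted maximal effect; plate controls were no enzyme wells and a reference inhibitor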
12-hLO inh = qHTS Assay for Inhibitors of 12-hLO (12-human lipoxygenase); Potency, µM (doses to about 57.1 µM), for inactives: at the highest dose activity change, negative = inhibition, actives largely listed as inhibitors; 150,000 tested, 0.12% active; purified 12-hLO, xylenol orange hydroperoxide absorbance; active means well fitted curve in the direction sought with a large enough effect; inconclusive means small, poorly fitted or top-dose-only effect, or another doubt; inactive means no such curve, though single readings can be large; an effect the other way counts as inactive or inconclusive; further: potency means the concentration at half of the fitted maximal effect; nearly all actives have a fitted effect of over 55% in size
Target sequence (P18054 whole entry, looked up): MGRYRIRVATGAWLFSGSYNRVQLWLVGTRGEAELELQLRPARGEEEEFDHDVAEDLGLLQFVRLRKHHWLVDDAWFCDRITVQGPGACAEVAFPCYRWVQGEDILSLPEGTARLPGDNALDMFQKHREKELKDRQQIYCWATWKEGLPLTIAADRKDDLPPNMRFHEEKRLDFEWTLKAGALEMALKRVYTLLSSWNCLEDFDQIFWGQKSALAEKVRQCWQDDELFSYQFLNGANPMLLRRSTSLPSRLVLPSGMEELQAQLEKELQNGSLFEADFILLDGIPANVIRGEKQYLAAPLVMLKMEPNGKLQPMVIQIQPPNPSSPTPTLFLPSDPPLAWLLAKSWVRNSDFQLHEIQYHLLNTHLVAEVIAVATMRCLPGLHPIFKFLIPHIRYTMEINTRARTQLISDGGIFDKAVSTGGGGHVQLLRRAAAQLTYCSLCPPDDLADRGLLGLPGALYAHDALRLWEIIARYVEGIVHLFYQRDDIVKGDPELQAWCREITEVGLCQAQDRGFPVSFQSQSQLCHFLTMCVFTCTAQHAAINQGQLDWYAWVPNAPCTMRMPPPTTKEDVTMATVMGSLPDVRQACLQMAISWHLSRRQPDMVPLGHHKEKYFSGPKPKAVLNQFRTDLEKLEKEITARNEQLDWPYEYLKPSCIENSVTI
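Hydroperoxide output read as Fe(III)-xylenol orange absorbance, 573-to-405 nm ratio, after 30 min reaction with 40 uM arachidonic acid. Enzyme: 150 nM purified human 12hLO, 15 min compound preincubation; 25 mM Hepes pH 7.0, room temperature.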
HPGD block = qHTS Assay for Inhibitors of HPGD (15-Hydroxyprostaglandin Dehydrogenase); 15-hydroxyprostaglandin dehydrogenase [NAD(+)] (Homo sapiens), P15428; purified HPGD, NADH fluorescence kinetic, PGE2 substrate; Potency, µM, for inactives: at the top dose activity change, negative = inhibition, hits mostly inhibitors; 150,000 tested, 4.3% active; AID 894, 2007; further: potency means the concentration at half of the fitted maximal effect
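20 nM HPGD preincubated 15 min at room temperature with compound in 50 mM Tris-HCl pH 8, 0.01% Tween 20. Started with 1 mM NAD+ and 30 uM prostaglandin E2; NADH fluorescence (360/450 nm) read 5 times over 30-s intervals, last minus first.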
PNC inhibitor = High Content Assay for Compounds that inhibit the Assembly of the Perinucleolar Compartment; PC3M PTB-GFP, PNC prevalence imaging, 16 h; stronger effect = lower value; activity change (PNC), negative = inhibition, % at 10 µM; 140,000 tested, 3.1% active; AID 2417, 2010;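 active means readout at or below -70, meaning at least 70% loss of cells showing the perinucleolar compartment, a nuclear body marking cancer cells; inconclusive means readout between -30 and a set limit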;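 further: plate controls were DMSO wells for no effect and camptothecin positive control wells for full effect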
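Read-out is percentage of cells bearing a perinucleolar compartment, from automated 20x imaging of fixed, Hoechst-stained PC3M PTB-GFP cells. Cells were seeded 4 h, then exposed 16 h to compound (23 nl of library stock) in duplicate plates.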
* hit, by the source's call; [ ] = dose if it differs, or a comment. Unless noted, the call rests on the fitted dose curve; in most records, active means well fitted inhibition curve with a large enough effect (not every such curve was filed as active); inconclusive means small, poorly fitted or top-dose-only effect, or another doubt; inactive means no such curve, though single readings can be large or run the other way. Unless noted, on the % scale 0 is the no-effect control and ±100 the full control effect.

How did Cc1cc2oc(=O)cc(-c3ccccc3)c2c(C)c1-c1cccc(N)c1 do in these assays?
IMPase Li inh: 12%; ALDH1A1 inh: 25µM*; 12-hLO inh: 1%[0.00818 µM]; HPGD block: -13%

How did NC(=NCc1ccc(Cl)cc1Cl)NC(=O)c1nc(Cl)c(N)nc1N do in these assays?
IMPase Li inh: 5%; ALDH1A1 inh: inconclusive

What do the screens show for `COc1cccc(-c2nc(NCc3cccs3)c3ccccc3n2)c1`?
IMPase Li inh: 20%; ALDH1A1 inh: -6%

Results for Cc1ccc(NC2c3ncccc3C(=O)N2c2ccccc2C)cc1C (configuration not stated) ?
IMPase cell inh: -4; IMPase Li inh: 13%[38.3 µM]; ALDH1A1 inh: inconclusive; 12-hLO inh: -23%; HPGD block: 16µM*; PNC inhibitor: 8

What do the screens show for `Cc1ccc(NC(=O)c2cc(-c3ccccc3)nn2-c2ccccc2)cc1`?
IMPase Li inh: 20%; ALDH1A1 inh: inconclusive; 12-hLO inh: 0%; HPGD block: -25%; PNC inhibitor: -21

What do the screens show for `Cc1cc(-c2ccccc2)nc(SCC(=O)N2CCCC2)n1`?
IMPase Li inh: -3%; ALDH1A1 inh: -1%

How did COc1cccc(C=Nc2ccccc2C(=O)Nc2ccccc2)c1O do in these assays?
IMPase Li inh: 6%; ALDH1A1 inh: inconclusive; 12-hLO inh: -18%; HPGD block: inconclusive; PNC inhibitor: -110*

What do the screens show for `COC(=O)C=P(c1ccccc1)(c1ccccc1)c1ccccc1`?
IMPase Li inh: 43%; ALDH1A1 inh: 13%; HPGD block: -8%

How did CN(C)/C=C/C(=O)c1nnn(C2CCCCC2)c1NC1CCCCC1 do in these assays?
IMPase cell inh: 9; IMPase Li inh: -9%[38.3 µM]; ALDH1A1 inh: 14µM*; 12-hLO inh: inconclusive; HPGD block: -21%; PNC inhibitor: 21

How did CC1C/C(=C/c2cccn2C)C(=O)/C(=C/c2cccn2C)C1 (configuration not stated) do in these assays?
IMPase cell inh: 3; IMPase Li inh: 36%[38.3 µM]; ALDH1A1 inh: 3.5µM*; 12-hLO inh: -26%; HPGD block: -23%; PNC inhibitor: -8

How did CCCCC/C=C\C/C=C\C/C=C\C=C\C(O)CCCC(=O)O (configuration not stated) do in these assays?
IMPase Li inh: 7%; ALDH1A1 inh: 3%; 12-hLO inh: -3%; HPGD block: -3%

What do the screens show for `O=C1/C(=C/c2ccccc2)Nc2ccccc21`?
IMPase cell inh: 0; IMPase Li inh: 22%[38.3 µM]; ALDH1A1 inh: -8%; 12-hLO inh: 8%; HPGD block: 18µM*; PNC inhibitor: 25

How did O=C1c2ccccc2-c2nc3ccccc3nc21 do in these assays?
IMPase cell inh: 4; IMPase Li inh: 25%[38.3 µM]; ALDH1A1 inh: 13µM*; 12-hLO inh: -4%; HPGD block: -20%; PNC inhibitor: inconclusive

Results for O=C(N/N=C/c1ccccc1Br)C1CC1 ?
IMPase Li inh: 4%; ALDH1A1 inh: 5%

Results for CC1(C)CC(=O)C(C2=NC3(CCCCC3)Cc3ccccc32)=C(O)C1 ?
IMPase Li inh: -1%; ALDH1A1 inh: -3%

Results for Cc1cc(C)cc(C(=O)N2CC(=O)Nc3ccc(C)cc3C2c2ccccc2)c1 (configuration not stated) ?
IMPase cell inh: -3

Results for CC1(C)OC(=O)C(=Cc2ccc(-c3ccc(Cl)c(C(=O)O)c3)o2)C(=O)O1 ?
IMPase Li inh: -8%; ALDH1A1 inh: inconclusive

What do the screens show for `O=C(NCc1ccco1)c1nn2c(C(F)(F)F)cc(-c3cccs3)nc2c1Br`?
IMPase cell inh: -3; IMPase Li inh: 17%[38.3 µM]; ALDH1A1 inh: 22µM*; 12-hLO inh: -5%; HPGD block: -23%; PNC inhibitor: -21

How did COc1ccccc1NS(=O)(=O)c1ccc(OC)c(OC)c1 do in these assays?
IMPase cell inh: -4; IMPase Li inh: 22%[38.3 µM]; ALDH1A1 inh: 2%; 12-hLO inh: 1%; HPGD block: -5%; PNC inhibitor: -28

Results for CC(Sc1ccc(S(=O)(=O)N2CCOCC2)cc1[N+](=O)[O-])C(=O)O (configuration not stated) ?
IMPase Li inh: 2%; ALDH1A1 inh: inconclusive; 12-hLO inh: 0%; HPGD block: -17%; PNC inhibitor: -20

Results for CC(C)CN1CC2(CCN(C(=O)c3ccco3)CC2)C1 ?
IMPase Li inh: 4%; ALDH1A1 inh: 12%; 12-hLO inh: 3%; HPGD block: -12%

What do the screens show for `C=C(C)CNC(=S)Nc1cccc(S(=O)(=O)NC2=NCCC2)c1`?
IMPase Li inh: 1%; ALDH1A1 inh: inconclusive

How did C=CCNC(=O)CCCOc1cc(C)ccc1C do in these assays?
IMPase cell inh: 6; IMPase Li inh: 13%[38.3 µM]; ALDH1A1 inh: 1%; 12-hLO inh: 0%; HPGD block: 14µM*; PNC inhibitor: -1

What do the screens show for `CCCc1nc(N2CCOCC2)c2sc(=S)n(-c3ccccc3)c2n1`?
IMPase cell inh: 3; IMPase Li inh: -8%[38.3 µM]; ALDH1A1 inh: 10µM*; 12-hLO inh: 2%; HPGD block: -4%; PNC inhibitor: -2

How did O=C(COc1ccccc1Cl)N(Cc1ccco1)C1CCS(=O)(=O)C1 (configuration not stated) do in these assays?
IMPase cell inh: 8; ALDH1A1 inh: 24%; 12-hLO inh: 0%; PNC inhibitor: -111*

Results for Cc1ccc([N+](=O)[O-])cc1NC(=O)c1ccccc1 ?
IMPase Li inh: 2%; ALDH1A1 inh: 3%

Results for CC1CCN(c2ncnc3c2cnn3-c2ccccc2)CC1 ?
IMPase cell inh: 2; IMPase Li inh: -6%[38.3 µM]; ALDH1A1 inh: inconclusive; 12-hLO inh: -8%; HPGD block: 28µM*; PNC inhibitor: 7
